This note sets out measurements from the supplement of paper PMC13380429.

Where a name gives a salt, the structure may show the parent alone. Values without a mark were called inactive.

The subject of the assay is Vero E6 infected with SARS-CoV-2. Kind of assay: SARS-CoV-2 infection rate relative to infected DMSO; higher = more infection, active = 60 or less. The settings on record: 24 h.
As for `CCOC(=O)c1ccc(N(C)c2csc(-c3ccccc3)n2)cc1` [neuropathiazol] (10 µM), the SARS-CoV-2 infection rate is 110%.

Take `CCc1cc(C(N)=S)ccn1` [ethionamide] (10 µM): the SARS-CoV-2 infection rate is 102%.

With `Cc1nnc(-c2ccc3occ(-c4ccc([S+](C)[O-])cc4)c3c2)o1` (configuration not stated) (10 µM), the SARS-CoV-2 infection rate is 92.5%.

In the case of `CC(C)=CCC/C(C)=C/CC/C(C)=C/CCC(=O)OC/C=C(\C)CCC=C(C)C` [geranyl-farnesylacetate] (10 µM), the SARS-CoV-2 infection rate was 99%.

With `COCCCOc1cc(C[C@@H](C[C@H](N)[C@@H](O)C[C@H](C(=O)NCC(C)(C)C(N)=O)C(C)C)C(C)C)ccc1OC` [aliskiren-hemifumarate] (10 µM), the SARS-CoV-2 infection rate was 110%.

With `Cn1c(N2CCCCS2(=O)=O)nc(C(=O)NCc2ccc(F)cc2)c(O)c1=O` (10 µM), the SARS-CoV-2 infection rate was 104%.

For the compound `CCOC(=O)C(=O)Nc1cccc(OC)c1C(N)=O` (10 µM), the SARS-CoV-2 infection rate was 102%.

Regarding `CC(C)C[C@H](CN)CC(=O)O` (10 µM), the SARS-CoV-2 infection rate is 106%.

With `O=C(NC1CCNCC1)c1n[nH]cc1NC(=O)c1c(Cl)cccc1Cl` (10 µM), the SARS-CoV-2 infection rate is 109%.

In the case of `Cc1cc(-c2nc(C(=O)Nc3cn(C4CCOCC4)nc3C(N)=O)co2)ccn1` (10 µM), the SARS-CoV-2 infection rate was 118%.

On to `CO/N=C(\C(=O)N[C@@H]1C(=O)N2C(C(=O)O)=C(Cn3ccc(=N)n3CCO)CS[C@H]12)c1csc(N)n1` [Cefoselis sulfate] (10 µM), for which the SARS-CoV-2 infection rate is 101%.

Take `CC[C@@H](CO)NCCN[C@@H](CC)CO` [ethambutol] (10 µM): the SARS-CoV-2 infection rate is 109%.
